# Test results taken from PubChem BioAssay (EPA / NIEHS).
# Several values for one entry are separate records, joined by “and”; a condition that tells them apart may be missing. Identical values can stand only once. Some structures have more than one record in an assay (separate samples or runs), and their calls can disagree. Activity calls are given as the source filed them. How the source made its calls: active means hit-call score of the fitted dose curve at least 0.9, where 1 is the maximum; inactive means score below 0.9.
# Assay: APR_HepG2_MitoMass_24hr: Apredica 24-hour HepG2 Assay for Mitochondrial Mass (AID 2282912)
# Conditions: high-content imaging, actives raise or lower the signal
# Method: APR_HepG2_24hr is a cell-based, multiplexed-readout assay that uses HepG2, a human liver cell line, with measurements taken at 24 hours after chemical dosing in a 384-well plate.APR_HepG2_MitoMass_24hr is one of 10 assay component(s) measured or calculated from the APR_HepG2_24hr assay. It is designed to make measurements of cell phenotype, a form of morphology reporter, as detected with fluorescence intensity signals by HCS Fluorescent Imaging technology.Data from the assay component APR_HepG2_MitoMass_24hr was analyzed into 1 assay endpoint. This assay endpoint, APR_HepG2_MitoMass_24hr, was analyzed with bidirectional fitting relative to DMSO as the negative control and baseline of activity. Using a type of morphology reporter, gain or loss-of-signal activity can be used to understand changes in the signaling. Furthermore, this assay endpoint can be referred to as a primary readout, because this assay has produced multiple assay endpoints where this one serves a signaling function. To generalize the intended target to other relatable targets, this assay endpoint is annotated to the cell morphology intended target family, where the subfamily is organelle conformation.
# Cells were treated with dimethyl sulfoxide (DMSO) as a solvent control at a final concentration of 0.5% v/v or with compounds in DMSO with a resulting final DMSO concentration of 0.5% v/v. Compound treatment was done at concentrations of 0.39, 0.78, 1.56, 3.12, 6.24, 12.5, 25, 50, 100, and 200 uM in duplicate on each plate. Cells were treated with compounds for 1, 24, or 72 hr. Carbonyl […] m-chloro-phenylhydrazone (CCCP) and taxol were used as positive controls for mitochondrial function and cytoskeletal stability, respectively; DMSO served as the negative control for this experiment. Cells were fixed by the direct addition of 50 uL formaldehyde in Hank's Balanced Salt Solution (HBSS) to a final concentration of 3.7%. After incubation in the fixation medium for 30 min at room temperature (293-298 K), cells were rinsed twice with HBSS and treated with cell permeabilization buffer (16 uL of 0.5% Triton X-100) for 10 min at room temperature (293-298 K) before labeling. For mitochondrial membrane potential and mitochondrial measurements, pre-fixed cells were incubated with 50 uL of MitoTracker Red CMXRos (Invitrogen) at a concentration of 250 nM for 30 min before fixation. In the remaining cases, post-fixed cells were labeled by incubation with a multiplexed mixture of primary antibodies in HBSS for 60 min at room temperature (293-298 K) to detect immunoreactivity of c-Jun (1:500), phospho-histone H3 (1:100), phospho-histone H2A.x (1:200), p53 (1:400), alpha-tubulin (1:200) and Hoechst 33342 (2 ug/mL). Cells were labeled for multiplexed imaging on two separate plates: a) Hoechst 33342, MitoTracker Red, phospho-histone H3, and alpha-tubulin, and b) Hoechst 33342, phospho-histone H2A.x, and c-Jun. A final rinse with HBSS (50 uL) was performed before analysis. The primary and secondary antibodies for the proteins were phospho-histone H3 (rabbit anti-phospho-histone H3 and FITC-donkey anti-rabbit IgG), phospho-histone H2A.x (mouse anti-phospho-histone H2A.x and FITC-donkey anti-mouse IgG), c-Jun (rabbit anti-phospho-c-Jun and Cy3-donkey anti-rabbit IgG), p53 (sheep anti-p53 and Cy5-donkey anti-sheep IgG), alpha-tubulin (mouse anti-alpha-tubulin and Cy5-donkey anti-mouse IgG). These antibodies are available as the CellCiphr HepG2 assay kit (Millipore).Digital images of each well were captured using a Cellomics ArrayScan VTI (Thermo Scientific Cellomics) (0.8 NA objective, 0.63x optical coupler, and XF-93 filter set) at 20x magnification. The images were acquired using the autofocus feature of the ArrayScan instrument, which entails the following steps. First, the camera focuses on channel 1 (Hoechst 33342), where nuclei are identified. Second, a Z offset of 1 um is used for capturing mitochondria (MitoTracker Red). […]
SMILES,outcome,AC50
COc1ccc(C(c2ccc(OC)cc2)C(Cl)(Cl)Cl)cc1,inactive,
C#CCOS(=O)OC1CCCCC1Oc1ccc(C(C)(C)C)cc1 (stereo not given),inactive,
CCCC1COC(Cn2cncn2)(c2ccc(Cl)cc2Cl)O1 (stereo not given),inactive,
COC(=O)N(OC)c1ccccc1COc1ccn(-c2ccc(Cl)cc2)n1,inactive,
CCOC(=O)C(Cl)Cc1cc(-n2nc(C)n(C(F)F)c2=O)c(F)cc1Cl (stereo not given),inactive,
N#CC(CCc1ccc(Cl)cc1)(Cn1cncn1)c1ccccc1 (stereo not given),inactive,
COc1cnc(OC)n2nc(NS(=O)(=O)c3c(OCC(F)F)cccc3C(F)(F)F)nc12,inactive,
CCOc1cc(Oc2ccc(C(F)(F)F)cc2Cl)ccc1[N+](=O)[O-],inactive,
Fc1ccc(Oc2ccnc3cc(Cl)cc(Cl)c23)cc1,inactive,
CON(C)C(=O)Nc1ccc(Cl)c(Cl)c1,inactive,
CCCCNC(=O)n1c(NC(=O)OC)nc2ccccc21,inactive,
O=C(O)COc1nc(Cl)c(Cl)cc1Cl,inactive,
COP(N)(=O)SC (stereo not given),inactive,
CCOC(=O)CC(SP(=S)(OC)OC)C(=O)OCC (stereo not given),inactive,
C=CCC1=C(C)C(OC(=O)C2C(C=C(C)C)C2(C)C)CC1=O (stereo not given),inactive,29 µM (active) and 48.5 µM (active) and 56.1 µM (active)
CCNc1nc(Cl)nc(NC(C)C)n1,inactive,
COc1nc(C)nc(NC(=O)NS(=O)(=O)c2ccccc2CCC(F)(F)F)n1,inactive,
COC(=O)c1ccccc1C(=O)OC,inactive,
CC(Oc1ccc(Cl)cc1Cl)C(=O)O (stereo not given),inactive,

SMILES,outcome,AC50
CCc1nn(C)c(C(=O)NCc2ccc(C(C)(C)C)cc2)c1Cl,inactive,
COC(=O)C=C(C)OP(=O)(OC)OC,inactive,
CCCN(CCC)c1c([N+](=O)[O-])cc(S(N)(=O)=O)cc1[N+](=O)[O-],inactive,164 µM (active) and 113 µM (active)
CC1=C(C(=O)Nc2ccccc2)SCCO1,inactive,
CCCCNC(=O)OCC#CI,inactive,
Cc1c(F)c(F)c(COC(=O)C2C(/C=C(\Cl)C(F)(F)F)C2(C)C)c(F)c1F (stereo not given),inactive,
N#Cc1nn(-c2c(Cl)cc(C(F)(F)F)cc2Cl)c(N)c1S(=O)C(F)(F)F (stereo not given),inactive,
CNC(=S)S,inactive,
C=CCC1=C(C)[C@@H](OC(=O)[C@@H]2[C@@H](C=C(C)C)C2(C)C)CC1=O,inactive,
CC1COC(Cn2cncn2)(c2ccc(Oc3ccc(Cl)cc3)cc2Cl)O1 (stereo not given),inactive,
COc1nc(NC(C)C)nc(NC(C)C)n1,inactive,
C=CC1(C)OC(=O)N(c2cc(Cl)cc(Cl)c2)C1=O (stereo not given),inactive,
CCNc1nc(Cl)nc(NCC)n1,inactive,
COP(=S)(OC)Oc1nc(Cl)c(Cl)cc1Cl,inactive,
CC(C)C1(C)N=C(c2nc3ccccc3cc2C(=O)O)NC1=O (stereo not given),inactive,
CNC(=O)ON=CC(C)(C)SC,inactive,
N#Cc1cc(Br)c(O)c(Br)c1,inactive,
O=C(Nc1ccccc1)Nc1ccnc(Cl)c1,,108 µM (active)
O=C(O)c1nc(Cl)ccc1Cl,inactive,
